Bioassay records: PubChem, National Center for Advancing Translational Sciences (NCATS)
Only some compounds are listed: those with a hit (about 2.2% of all), similar ones and a draw of the others.
IL-2 act: activates IL-2 in a cell-based reporter assay. actives 0.065% (n = 360,000). AID 652025. activation, % (series mostly up to about 46 µM). IL-2 activation reporter assay, cell-based qHTS; stimulated with anti-CD3/CD4/CD28 beads; in transgenic mouse T cells; in the data active = activation above about 50%; inconclusive = mostly about 30% to 49%
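Unstimulated transgenic mouse T cells preincubated 60 min with compound, then stimulated with anti-CD3/anti-CD4-coated beads plus anti-CD28 for 18 h at 37 degrees C. IL-2 response read as EGFP and DsRed fluorescence by plate cytometry.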
mIDH1 inhibitor: human IDH1 R132H inhibition | O75874 | IDH1-R132H enzyme, NADPH consumption, diaphorase/resazurin fluorescence | Potency, µM (doses to about 76.6 µM), usual class: inhibitors | actives 0.093% (n = 390,000) | AID 602179; note: nearly all actives have a fitted effect of over 65% in size
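IDH1-R132H (0.5 ug/mL dispensed) in pH 7.5 Tris buffer was preincubated 30 min with compound, then given a substrate mix of 0.016 mM NADPH and 2 mM alpha-KG for 80 min at room temperature; remaining NADPH was read by diaphorase/resazurin fluorescence.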
Giardia kill: Giardia lamblia killing | Giardia lamblia trophozoite viability | activity change, % at 7.66 µM, hits read low | actives 0.15% (n = 340,000) | AID 540267; in the data active = activity change below about -80%; inconclusive = between about -30% and that limit;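 note: parasites exposed to compound for two days anaerobically before the ATP read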
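Trophozoite viability was measured as ATP-dependent luminescence, read 15-30 min after reagent addition. Before that, parasites at 100 cells/well were exposed to compounds for 48 h, anaerobically, at 37 deg C.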
TrxR1 substrate: is turned over as a substrate by rat TrxR1; O89049; purified TrxR1 substrate turnover, NADPH consumption readout; Potency, µM (highest dose often 114 µM); actives 0.01% (n = 390,000); AID 588456; note: nearly all actives have a fitted effect of over 50% in size
Target sequence (O89049 whole entry, looked up): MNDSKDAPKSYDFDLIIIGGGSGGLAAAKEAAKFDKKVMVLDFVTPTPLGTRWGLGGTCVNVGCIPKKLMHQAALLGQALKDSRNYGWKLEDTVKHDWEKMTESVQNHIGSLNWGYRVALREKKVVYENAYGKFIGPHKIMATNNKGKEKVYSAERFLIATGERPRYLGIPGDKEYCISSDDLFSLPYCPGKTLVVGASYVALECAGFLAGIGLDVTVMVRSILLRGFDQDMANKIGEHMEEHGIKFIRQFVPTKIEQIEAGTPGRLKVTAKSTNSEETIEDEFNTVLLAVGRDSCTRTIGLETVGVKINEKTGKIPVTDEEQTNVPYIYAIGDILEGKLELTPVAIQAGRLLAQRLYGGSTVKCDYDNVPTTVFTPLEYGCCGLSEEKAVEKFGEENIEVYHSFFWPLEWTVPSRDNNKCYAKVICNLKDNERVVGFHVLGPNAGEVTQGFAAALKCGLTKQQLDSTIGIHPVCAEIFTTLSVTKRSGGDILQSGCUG
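Rat TrxR1, dispensed at 90 nM, was prereduced with 400 uM NADPH (final) for 5 min at ~22 deg C, then incubated with compound 15 min before 400 uM selenite. A first-read NADPH fluorescence drop versus no-compound background flagged substrates.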
TrxR1 inh: inhibitors of rat thioredoxin reductase 1. O89049. recombinant rTrxR1, NADPH fluorescence consumption, selenite substrate. Potency, µM (top dose mostly 114 µM), usual class: inhibitors. actives 1% (n = 390,000). AID 588453; note: nearly all actives have a fitted effect of over 65% in size
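Rat TrxR1 (90 nM in the dispensed reagent) was pre-reduced with 400 uM NADPH for 5 min at room temperature, then incubated with compound for 15 min. After 400 uM selenite was added, NADPH fluorescence (Ex 340/Em 450 nm) was followed for 8 min.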
BRCA1 expr up: BRCA1 expression activation | MCF7-BRCA1-FFLuc reporter, luminescence, 48 h; response scale: scaled: vehicle 0%, 10 µM genistein 100% | Potency, µM (series often up to 46.1 µM), most hits filed as activators | actives 1.1% (n = 380,000) | AID 624202; note: nearly all actives have a fitted effect of over 80% in size
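Compounds are tested at multiple concentrations on MCF7 BRCA1-luciferase reporter cells seeded at 2000 per well; after 48 h, a single luminescence end-point is taken and curves fitted to the normalized data.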
Hits are given with their value. Unless noted, calls come from the whole dose curve; as a rule, active = well fitted curve in the direction sought with a large enough effect; inconclusive = small, poorly fitted or top-dose-only effect, or another doubt; inactive = no such curve, though single readings can be large; an effect the other way counts as inactive or inconclusive.

How did CCOc1ccc(NC(=O)CC2C(=O)N(c3cccc(C)c3)C(=O)N2Cc2cccnc2)cc1 (configuration not stated) do in these assays?
mIDH1 inhibitor: inactive; TrxR1 substrate: inactive; TrxR1 inh: inactive

How did COc1ccc(-c2cn3cccc(C)c3n2)cc1Br do in these assays?
IL-2 act: inactive; mIDH1 inhibitor: inactive; Giardia kill: inactive; TrxR1 substrate: inactive; TrxR1 inh: inactive; BRCA1 expr up: 3.5µM

Results for Cc1cccc(NC(=O)CC(=O)Nc2cccc(C)c2)c1 ?
IL-2 act: inactive; mIDH1 inhibitor: inactive; Giardia kill: inactive; TrxR1 substrate: inactive; TrxR1 inh: inactive; BRCA1 expr up: inactive

What do the screens show for `CCCCOc1ccccc1NC(=O)C=C(C)C`?
IL-2 act: inactive; mIDH1 inhibitor: inactive; Giardia kill: inactive; TrxR1 substrate: inactive; TrxR1 inh: inactive; BRCA1 expr up: inactive

What do the screens show for `COc1cccc(C(=O)Nc2cc(-c3ccccc3)nn2-c2ccccc2)c1`?
mIDH1 inhibitor: inactive; TrxR1 substrate: inactive; TrxR1 inh: inactive; BRCA1 expr up: inactive

Results for CCC(=O)Nc1cccc(-c2ccc(N3CCC(C)CC3)nn2)c1 ?
IL-2 act: inactive; mIDH1 inhibitor: inactive; Giardia kill: -85; TrxR1 substrate: inactive; TrxR1 inh: inactive; BRCA1 expr up: inactive

What do the screens show for `Clc1cccc[n+]1CCCCCC[n+]1ccccc1Cl`?
TrxR1 substrate: inactive; TrxR1 inh: 56.2µM

What do the screens show for `Cc1ccccc1Cn1nnc(-c2ccc3c(c2)OCO3)n1`?
IL-2 act: inactive; mIDH1 inhibitor: inactive; Giardia kill: inactive; TrxR1 substrate: inactive; TrxR1 inh: inactive; BRCA1 expr up: inconclusive

How did Cc1cc(N2C(=O)C=CC2=O)c([N+](=O)[O-])cc1C do in these assays?
IL-2 act: inactive; mIDH1 inhibitor: inactive; Giardia kill: inconclusive; TrxR1 substrate: inactive; TrxR1 inh: 2.8µM; BRCA1 expr up: inactive

Results for CCN(CC)c1ccc(NC(=O)CSc2nnc(C)c(=O)[nH]2)cc1 ?
mIDH1 inhibitor: inactive; TrxR1 substrate: inactive; TrxR1 inh: inactive; BRCA1 expr up: inactive

Results for CC(Oc1ccc(Cl)cc1Cl)c1nc(-c2ccccn2)no1 (configuration not stated) ?
IL-2 act: inactive; mIDH1 inhibitor: inactive; Giardia kill: inactive; TrxR1 substrate: inactive; TrxR1 inh: inactive; BRCA1 expr up: 11µM

How did COc1ccc(C=C(C(C)=O)C(C)=O)cc1OC do in these assays?
IL-2 act: inactive; mIDH1 inhibitor: inactive; Giardia kill: inactive; TrxR1 substrate: inactive; TrxR1 inh: 45µM; BRCA1 expr up: inactive

What do the screens show for `Oc1ccc(/C=N/Nc2nccnc2Cl)cc1`?
IL-2 act: inactive; mIDH1 inhibitor: inactive; Giardia kill: inactive; TrxR1 substrate: inactive; TrxR1 inh: inactive; BRCA1 expr up: inactive

Results for O=C(O)CNC(=O)c1ccc(OC(F)F)cc1 ?
IL-2 act: inactive; mIDH1 inhibitor: inactive; Giardia kill: inactive; TrxR1 substrate: inactive; TrxR1 inh: inactive; BRCA1 expr up: inactive

How did Cc1snnc1C(=O)NC(=S)Nc1ccccc1 do in these assays?
IL-2 act: inactive; mIDH1 inhibitor: inactive; Giardia kill: inactive; TrxR1 substrate: inactive; TrxR1 inh: 16µM; BRCA1 expr up: inactive

Results for CS(=O)(=O)Nc1ccc(C2=NN(S(C)(=O)=O)C(c3ccccc3)C2)cc1 (configuration not stated) ?
IL-2 act: inactive; mIDH1 inhibitor: inactive; Giardia kill: inactive; TrxR1 substrate: inactive; TrxR1 inh: 79.4µM; BRCA1 expr up: inconclusive

How did CC(C)=NOc1cc(NC(=O)CCl)cc([N+](=O)[O-])c1 do in these assays?
IL-2 act: inactive; mIDH1 inhibitor: inactive; Giardia kill: inactive; TrxR1 substrate: inactive; TrxR1 inh: 2.82µM; BRCA1 expr up: inactive

What do the screens show for `Cc1c(CC(=O)NCCCO)c(=O)oc2cc3c(cc12)CCC(C)(C)O3`?
IL-2 act: inactive; mIDH1 inhibitor: inactive; Giardia kill: inactive; TrxR1 substrate: inactive; TrxR1 inh: 56.2µM; BRCA1 expr up: inactive
